According to PubChem BioAssay (NCI):
Compounds without any hit were thinned out: in the full panel of roughly 79,000, 15% have a hit. Rule as the data show it: active = growth inhibition above about 70%; inactive = the rest. Where a SMILES comes first, the peptide text is derived from it. [ ]: non-standard residue; d: D form. The star is where a group is joined. NMeAc5c = CNC1(C(=O)O)CCCC1; Boc = CC(C)(C)OC(=O)*; OBn = c1ccc(CO*)cc1

Legend:
[1] = NCI Yeast Anticancer Drug Screen. Data for the rad50 strain (AID 155);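 also: 0% = growth of vehicle-only cultures of the same strain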; settings: S. cerevisiae rad50 strain growth inhibition; at 50.0 µM; active compounds read high
Summary of the method: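 Yeast carrying a defined DNA repair defect were exposed to test compounds, and growth was compared with vehicle-treated controls to give percent inhibition.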

[2] = NCI Yeast Anticancer Drug Screen. Data for the mec2-1 strain (AID 157); settings: S. cerevisiae mec2-1 strain, at 50.0 µM, active compounds read high
Summary of the method: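 Each compound was tested on mec2-1 yeast, a strain altered in DNA damage repair or cell cycle control. Growth inhibition is reported relative to vehicle.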

[3] = NCI Yeast Anticancer Drug Screen. Data for the sgs1 mgt1 strain (AID 161);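 also: 0% = growth of cultures given vehicle only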; settings: S. cerevisiae sgs1 mgt1 strain, at 50.0 µM, active compounds read high
Summary of the method: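 Mutant yeast exposed to compound; growth scored against vehicle-only wells.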

[4] = NCI Yeast Anticancer Drug Screen. Data for the cln2 rad14 strain (AID 165);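 also: 0% = growth equal to vehicle treated cultures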; settings: S. cerevisiae cln2 rad14 strain, at 50.0 µM, active compounds read high
Summary of the method: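 Test compounds were added to cln2 rad14 yeast cultures; inhibition of growth was then determined by comparison with vehicle treatment.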

[5] = NCI Yeast Anticancer Drug Screen. Data for the bub3 strain (AID 167); settings: S. cerevisiae bub3 mutant strain, at 50.0 µM, active compounds read high
Summary of the method: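 Compounds were applied to a genetically altered yeast strain carrying a cell-cycle control defect. Growth inhibition was scored against vehicle-treated controls.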

[6] = NCI Yeast Anticancer Drug Screen. Data for the mlh1 rad18 strain (AID 175); settings: S. cerevisiae mlh1 rad18 strain growth inhibition; at 50.0 µM; active compounds read high
Summary of the method: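 Inhibition values reflect reduced growth of mutant yeast versus vehicle-treated controls following compound exposure; the mutations affect DNA damage repair.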

Measured: growth inhibition

O=C1O[C@@H](c2ccccc2)C[C@@H]1CN1CCOCC1
inactive: [1] 24.4% | [2] 13.7% | [3] 22.7% | [4] 26.1% | [5] 3.15% | [6] 15.1%

CCOC(=O)c1ccc(NCC2CNc3ccccc3N2)cc1 (configuration not stated)
inactive: [1] 36.2% | [2] -11.2% | [3] 17.7% | [4] -8.35% | [5] 23.2% | [6] 18.2%

CCCc1nc(N)[nH]c(=O)c1I
inactive: [1] -26% | [2] -9.1% | [3] -15.1% | [4] 5.3% | [5] 7.8% | [6] 0.45%

O=C([O-])C[n+]1ccccc1
inactive: [1] -11.3% | [2] -2.75% | [3] -14.5% | [4] -35.9% | [5] -19.1% | [6] -14.4%

COC(=O)C(CCc1ccc([N+](=O)[O-])cc1)(CCc1ccc([N+](=O)[O-])cc1)C(=O)OC
inactive: [1] 19.2% | [2] 3.25% | [3] 4.15% | [4] -17.9% | [5] 24.2% | [6] 34.9%

Nc1ccc(C(=O)Nc2cccc(OCc3nc(N)nc(N)c3-c3ccc(Cl)cc3)c2)cc1
inactive: [1] 16.6% | [2] -6.15% | [3] -16.2% | [4] 16.5% | [5] 2.3% | [6] 13.2%

Brc1ccc(Br)s1
inactive: [1] -11.2% | [2] -0.1% | [3] -20.4% | [4] -38.3% | [5] 7.5% | [6] 0.4%

CCCCCCC1(C=O)C(=O)NC(=O)N1C (configuration not stated)
inactive: [1] 10.3% | [2] 9.65% | [3] 6.45% | [4] 13.3% | [5] 4.1% | [6] -0.35%

CCOC(=O)CNC(=O)C(CC(C)C)NC(=O)OCc1ccccc1 (configuration not stated)
inactive: [1] 6.7% | [2] 7.9% | [3] 28.8% | [4] 5.25% | [5] 2.8% | [6] -11%

NC1=NC(c2ccccc2O)CC(=O)N1 (configuration not stated)
inactive: [1] -6.4% | [2] -8.25% | [3] -12.9% | [4] -32.6% | [5] -3.9% | [6] -6.35%

CCN(CC)c1nc(Cl)nc(C(N)=O)c1N
inactive: [1] 4.85% | [2] -8.25% | [3] -10.4% | [4] -16.1% | [5] -1.2% | [6] -10.4%

Cc1c(COC(=O)NC(C)C)c(COC(=O)NC(C)C)c2n1CCS2(=O)=O
inactive: [1] -26.8% | [2] -20.8% | [3] 4.75% | [4] -32.7% | [5] 0.5% | [6] -21.6%

C=CCOc1cc2c(cc1C(C)c1ccc(OCC)cc1)OCO2 (configuration not stated)
inactive: [1] 51.6% | [2] 14.8% | [3] -14.6% | [4] -19.4% | [5] -10.8% | [6] -32.3%

Cc1cccc(C)c1N1C(=O)C2c3[nH]c4ccccc4c3C3CCC(C(C)(C)C)CC3C2C1=O (configuration not stated)
inactive: [1] 37.7% | [2] 11.4% | [3] 28.2% | [4] 1.8% | [5] 3.4% | [6] 18.1%

COc1cc(C=Nc2ccc(Cl)cc2)ccc1O
inactive: [1] -35.9% | [2] -25.9% | [3] -19.1% | [4] -20.6% | [5] -24.9% | [6] -43.3%

O=c1c2ccccc2nc(-c2ccccc2)n1/N=C/c1ccccc1O
inactive: [1] 1.15% | [2] 38.8% | [3] 34.6% | [4] -5.65% | [5] 32.9% | [6] 27.1%

CC(=O)c1sc2c(c1OC(=O)c1ccco1)c(=O)n(-c1ccccc1)c(=S)n2-c1ccccc1
inactive: [1] 20.8% | [2] 18.2% | [3] 23.7% | [4] 25.6% | [5] 6.85% | [6] 33.9%

CN1c2ccccc2SC1(C)CCC(=O)O (configuration not stated)
inactive: [1] 21.5% | [2] 35.9% | [3] 37.6% | [4] 6% | [5] 29.6% | [6] 7.65%

CC1=CC[N+](C)(C)C(C(N)=O)C1 (configuration not stated)
inactive: [1] -5% | [2] -12.8% | [3] -17.2% | [4] 9.95% | [5] 20.9% | [6] -18.1%

Cc1nc2ccccc2n1C(=O)c1c(F)c(F)c(F)c(F)c1F
inactive: [1] -35.9% | [2] -17.6% | [3] -28.6% | [4] -18.7% | [5] -9.8% | [6] -18.9%

CN(C(=O)C(Cc1ccccc1)NC(=O)OC(C)(C)C)C1(C(=O)NC(Cc2ccccc2)C(=O)OCc2ccccc2)CCCC1 (stereo not drawn) (Boc-Phe-[NMeAc5c]-Phe-OBn; configuration not given here)
inactive: [1] -3.35% | [2] 15.6% | [3] -4.5% | [4] 11.8% | [5] 8.6% | [6] 13.6%

Nc1nnc2cc(Br)ccc2n1
inactive: [1] -6% | [2] -2.55% | [3] 17.7% | [4] 14.2% | [5] 19.5% | [6] 4.45%

O=C(CCl)Nc1ccc(O)c2ccccc12
inactive: [1] 14.8% | [2] 4.65% | [3] 7.45% | [4] 9.95% | [5] 5.85% | [6] 36.8%

COc1cc2c(cc1OC)-c1cc3cc(OC)c(OC)cc3c(C)[n+]1CC2 (tested in a mixture with another compound)
inactive: [1] 6.25% | [2] 0% | [3] 11.9% | [4] 19.4% | [5] 11.4% | [6] -66.8%

Cc1ccc2c(c1)C(C(C)C)CCC2(C)C (configuration not stated)
inactive: [1] 5.3% | [2] -8.1% | [3] 2.95% | [4] 4.85% | [5] -0.6% | [6] 0.7%

CCCCCn1[nH]nc(C(=O)OC)c1=O (tested in a mixture with another compound)
inactive: [1] 18.8% | [2] 17.1% | [3] 23.1% | [4] 27.5% | [5] 30.5% | [6] 34.4%

O=C(CCl)NCCCCCNC(=O)CCl
inactive: [1] -11.7% | [2] 2.85% | [3] -6.85% | [4] -31.7% | [5] 15.2% | [6] 17.6%

CC(C)(C)N(O)c1ccc(P(=O)(c2ccccc2)c2ccccc2)cc1
inactive: [1] 23.4% | [2] 15.4% | [3] 12.3% | [4] -4.7% | [5] -2.35% | [6] 11.8%

CC(=O)Nc1ccc(S(=O)(=O)O)c(C(F)(F)F)c1
inactive: [1] 17.1% | [2] 21.1% | [3] 12.6% | [4] -8% | [5] 26.5% | [6] 11.4%

Cc1cc(Cl)ccc1OCC(=O)OCC(C)(C)[N+](=O)[O-]
inactive: [1] 6.05% | [2] 19.1% | [3] 20.4% | [4] -80.2% | [5] 36.6% | [6] 33.7%

CN(C)CCNc1ccc2ncn3c4ccccc4c(=O)c1c23
inactive: [1] 13.4% | [2] -0.35% | [3] -4.95% | [4] 27.1% | [5] -0.1% | [6] 46.5%

CCOc1ccccc1OCC
inactive: [1] 25.1% | [2] -27.2% | [3] -25.9% | [4] 12.3% | [5] -11.2% | [6] 21.2%

Cc1cc(=O)[nH]c(Nc2nc3cc(C)c(C)cc3[nH]2)n1
inactive: [1] 9.6% | [2] -4.9% | [3] 2.05% | [4] 9.2% | [5] -8.2% | [6] -8.4%

NC(=O)NCCSC1CCCCC1O (configuration not stated)
inactive: [1] -23.1% | [2] -35% | [3] -28.4% | [4] 3.1% | [5] -64.5% | [6] 6.45%

N#Cc1ccccc1C(Cl)(Cl)c1cnccn1
inactive: [1] 9.9% | [2] -6.85% | [3] -10.7% | [4] 29.9% | [5] -0.4% | [6] 20.1%

CN1CCCC(NC(c2ccccc2)c2ccccc2)C1 (configuration not stated)
inactive: [1] 25.4% | [2] 0.45% | [3] 23.9% | [4] -11.8% | [5] 34.5% | [6] 18.9%

Cc1cccc[n+]1[O-]
inactive: [1] 10.8% | [2] -8% | [3] 5.9% | [4] -13.7% | [5] 1.65% | [6] 7%

CCOC(=O)C(NC(=O)CC)(Nc1ccccc1OC)C(F)(F)F (configuration not stated)
inactive: [1] -40.9% | [2] -28.6% | [3] -28.6% | [4] -17.3% | [5] -25.2% | [6] -31.5%

O=C(NCCc1c[nH]c2ccccc12)C1CC1
inactive: [1] -40% | [2] 16.6% | [3] -14.8% | [4] -32.2% | [5] 7.05% | [6] -25.9%

O=C(O)CC1OCC=C2C[N+]3([O-])CCC45c6ccccc6NC4C1C2CC53 (configuration not stated)
inactive: [1] -1.5% | [2] 19.7% | [3] -16.1% | [4] -31.9% | [5] -35.4% | [6] 10.6%

CCOC(=O)C1(C)Sc2ccccc2N=C1c1ccccc1 (configuration not stated)
inactive: [1] 25.9% | [2] 48.5% | [3] 45.5% | [4] 7.35% | [5] 26.1% | [6] 17.6%

Cn1c(=O)c2c(no[n+]2[O-])c2ccccc21
inactive: [1] 18.1% | [2] 15.7% | [3] 8.05% | [4] 14.1% | [5] 21.1% | [6] 22.4%
